# Screening results (PubChem BioAssay)
# CtBP-E1A blk: CtBP/E1A binding inhibition; AlphaScreen GST-E1A/His-CtBP binding, 1536-well; stronger effect = lower value; activity change, % (no concentration beside the values); 0.49% of 340,000 active; AID 651724; in the data active means activity change below about -65%; inconclusive means mostly about -30% to -63%
#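 Protein mix (5X: 125 nM each GST-E1A, His-CtBP) was incubated with pinned compound 2 h at 37 deg C in dark, in 50 mM Tris pH 8.0 buffer with 300 mM NaCl. Glutathione donor and nickel acceptor beads followed; AlphaScreen signal read after 1 h.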
# TDP1 block: blocks human tyrosyl-DNA phosphodiesterase 1; 0.28% of 350,000 active; Q9NUW8; Potency, µM (series often up to 130 µM), for the others: top-dose activity change, negative = inhibition, actives largely listed as inhibitors; AID 485290; recombinant TDP1, AlphaScreen DNA substrate cleavage; further: potency means the concentration at half of the fitted maximal effect; nearly all actives have a fitted effect of over 40% in size
# Target sequence (Q9NUW8 whole entry, looked up): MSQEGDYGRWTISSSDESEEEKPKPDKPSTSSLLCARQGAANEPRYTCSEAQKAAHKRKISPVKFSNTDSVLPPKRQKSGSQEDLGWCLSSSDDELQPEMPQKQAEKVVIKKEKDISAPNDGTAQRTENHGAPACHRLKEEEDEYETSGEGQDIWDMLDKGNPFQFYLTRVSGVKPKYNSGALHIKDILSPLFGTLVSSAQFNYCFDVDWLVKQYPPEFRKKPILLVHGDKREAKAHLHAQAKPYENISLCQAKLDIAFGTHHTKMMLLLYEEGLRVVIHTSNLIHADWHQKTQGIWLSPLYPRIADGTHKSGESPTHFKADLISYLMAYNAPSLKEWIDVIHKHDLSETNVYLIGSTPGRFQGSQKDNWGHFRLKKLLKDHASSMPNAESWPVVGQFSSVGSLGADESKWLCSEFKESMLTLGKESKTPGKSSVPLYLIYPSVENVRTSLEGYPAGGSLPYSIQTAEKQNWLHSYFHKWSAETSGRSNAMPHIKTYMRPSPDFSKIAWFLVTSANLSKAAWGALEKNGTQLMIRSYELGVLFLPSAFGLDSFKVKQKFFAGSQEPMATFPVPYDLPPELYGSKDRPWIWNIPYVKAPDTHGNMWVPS
#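 Recombinant human Tdp1 (E. coli-expressed, 1 nM final) preincubated with compounds 15 min at room temperature, then 5'-biotin/3'-phosphotyrosine-FITC DNA substrate (15 nM final) added for 5 min. AlphaScreen beads (10 ug/ml final) added 10 min; cleavage lowers signal.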
# IL-1B inflam inh: inhibitors of inflammasome signaling (IL-1 beta secretion); AID 743279; activity change, % at 57.5 µM; THP-1 LPS/ATP IL-1B secretion, AlphaLISA, 16 h; stronger effect = lower value; 4.7% of 360,000 active; in the data active means activity change below about -50%; inconclusive means mostly about -30% to -49%
#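 THP-1 cells pretreated 1 hr with compounds (up to 57.5 uM final), then stimulated with LPS (250 ng/mL final) plus ATP (1.25 mM final); secreted IL-1B measured by AlphaLISA after 16 hr, decreased signal indicating inhibition.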
# TDP1 cell noCPT: qHTS for Inhibitors of human tyrosyl-DNA phosphodiesterase 1 (TDP1): qHTS in cells in absence of CPT; 15% of 420,000 active; AID 686978, 2013; Potency, µM (series often up to 46.2 µM), for the others: at the highest dose activity change, negative = growth inhibition, hits mostly inhibitors; DT40 Tdp1-/- hTDP1 cells, no CPT, ATP luminescence, 48 h; further: potency means the concentration at half of the fitted maximal effect; nearly all actives have a fitted effect of over 55% in size
#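 Luminescent ATP content (CellTiter-Glo) served as the growth readout. Knockout chicken DT40 cells expressing human TDP1 were exposed to compounds without camptothecin for a minimum 48 hr at 37 °C.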
# DT40 TDP1 CPT: growth inhibition of DT40 Tdp1-/-;hTDP1 cells with camptothecin (screen for TDP1 inhibitors); Potency, µM (series often up to 46.2 µM), without a hit: top-dose activity change, negative = growth inhibition, most hits filed as inhibitors; chicken DT40 Tdp1-/-;hTDP1 cells + 20 nM CPT, ATP luminescence, 48 h; AID 686979; 12% of 420,000 active; further: potency means the concentration at half of the fitted maximal effect; nearly all actives have a fitted effect of over 55% in size
#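 Chicken DT40 Tdp1-/- cells complemented with human TDP1, 400 cells/well, exposed to compounds plus 20 nM camptothecin for at least 48 h at 37 C; viability read as ATP content by CellTiter-Glo luminescence.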
# Six1-Eya2 blk: blocks human Six1 binding to Eya2. AlphaScreen GST-Six1/His-Eya2 binding, biochemical; stronger effect = lower value. activity change, % (concentration not given with the values). 0.56% of 360,000 active. AID 651725; in the data active means activity change below about -65%; inconclusive means mostly about -30% to -63%
#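 AlphaScreen luminescence read after one hour at 37 °C in darkness. Pin-transferred compounds met GST-Six1 and His-Eya2 protein (5X stock 250 nM/500 nM) plus glutathione donor and Ni-chelate acceptor beads (5X, 50 ug/mL).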
# * = called active by the depositor; ? = inconclusive; / = no result shown. Sampled rows, rich in hits. Any-hit rate of the full collection: about 18%. Unless noted, the call rests on the fitted dose curve; in most records, active means well fitted curve in the direction sought with a large enough effect; inconclusive means small, poorly fitted or top-dose-only effect, or another doubt; inactive means no such curve, though single readings can be large; an effect the other way counts as inactive or inconclusive. On the % scale 0 is the no-effect control and ±100 the full control effect.
SMILES,CtBP-E1A blk,TDP1 block,IL-1B inflam inh,TDP1 cell noCPT,DT40 TDP1 CPT,Six1-Eya2 blk
CCC(=O)N(Cc1cc2cc(OC)ccc2[nH]c1=O)c1cccc(C)c1,10.0,3.8%,-18.2,?,-20.0%,-2.3
O=C(Nc1ccc2oc(=O)ccc2c1)c1ccc(-c2cccc([N+](=O)[O-])c2)o1,-7.3,0.0%,6.0,7.31µM*,8.2µM*,?
CCc1cccc(C)c1NC(=O)CN1CCN(Cc2ccccc2Cl)S1(=O)=O,/,0.0%,/,25.9µM*,?,/
Cn1c(=O)c(NC2CCCCC2)c2c3c(cccc31)C(=O)c1ccccc1-2,19.6,3.0%,-66.4*,?,?,55.2
Cc1ccc(CN2C(=O)N/C(=C\c3ccc(N4CCOCC4)cc3)C2=O)cc1,0.1,-5.4%,5.1,?,-28.0%,10.2
CC(C)N1CCC(N2CCN(Cc3ccc(-c4ccccc4Cl)o3)CC2CCO)CC1 (configuration not stated),13.6,-5.6%,?,?,?,0.2
CN(C(=O)c1cc2c(=O)n3ccccc3nc2n1C)c1ccccc1,/,3.9%,/,?,11.6µM*,/
CCn1c(C)nc2cc(C(=O)N=Nc3c(O)[nH]c4c(C)cc(C)cc34)ccc21,/,-2.7%,/,/,/,/
Cc1cc(NC(=O)Nc2ccc(C)c(C)c2)no1,2.1,2.7%,14.3,-101.6%,23.1µM*,1.0
Cc1cc(C(=O)CSc2nc3ccccc3c(=O)[nH]2)c(C)n1C,-28.3,8.4%,-17.4,6.51µM*,?,-26.3
CCCOc1ccc(-c2cn3ccccc3n2)cc1[N+](=O)[O-],-12.0,5.3%,-24.5,14.6µM*,?,-9.9
COc1ccccc1NC(C)C(=O)Nc1ccc(C(C)=O)cc1 (configuration not stated),-6.3,?,2.5,20.6µM*,?,-0.8
CCOC(=O)c1ccc(CSc2nncn2N)o1,-22.9,-3.1%,5.1,-2.7%,-11.8%,3.8
CC1(C)Cc2c(sc3nnn(CC(=O)Nc4ccccc4)c(=O)c23)CO1,4.1,0.0%,15.1,?,1.3%,0.2
C/C(=N\NC(=O)c1ccc(Cl)c(S(=O)(=O)Nc2ccccc2Cl)c1)c1ccncc1,16.0,8.2%,14.7,?,?,?
COc1ccccc1/C=C/c1nc(C#N)c(N(C)C)o1,/,9.4%,-7.9,16.4µM*,?,10.5
O=C(O)Cn1c(SCCOc2ccccc2F)nc2ccccc21,5.3,2.3%,11.8,16.4µM*,?,-5.0
C/C(=N\Nc1ccc(C(F)(F)F)cc1[N+](=O)[O-])C(C)C,-4.3,4.5%,19.9,-2.8%,-7.2%,3.9
OC(CNCc1ccccc1Cl)COc1ccc(F)cc1 (configuration not stated),3.7,2.6%,?,?,?,1.4
CC(CC(=O)NC1CCCCC1)S(=O)(=O)c1ccc2c(c1)CCN2C(=O)C1CC1 (configuration not stated),1.0,4.5%,0.0,-21.6%,-20.7%,0.8
Cc1cc(C(=O)N/N=C/c2cccc([N+](=O)[O-])c2)c2ccccc2n1,-5.6,3.1%,4.8,?,?,-9.4
C=CCn1c(CNc2ccccc2)nnc1SCC(=O)N/N=C/c1ccc(O)cc1O,-80.7*,8.0%,86.0,?,18.4µM*,-87.8*
COc1cc(CCNC(=O)c2cnn3ccccc23)cc(OC)c1OC,4.1,5.2%,19.8,?,?,0.3
COc1ccc(C(=O)NC(=C(Cl)Cl)S(=O)(=O)c2ccc(C)cc2)cc1,-8.5,4.7%,-94.8*,?,?,-1.2
C=CCNc1cnn(-c2ccccc2)c(=O)c1Cl,5.1,-2.4%,-7.3,11.1%,-1.9%,33.7
N/C(=N\OC(=O)c1ccc(Cl)c([N+](=O)[O-])c1)c1ccccn1,-12.4,-2.7%,-107.5*,-20.0%,-4.9%,-4.2
